Assay outcomes deposited in PubChem BioAssay by National Center for Advancing Translational Sciences (NCATS).
Only some compounds are listed: those with a hit (about 17% of all), similar ones and a draw of the others.
HT1080 IDH1KD tx – HT-1080 IDH1 knockdown cell toxicity (counter line); HT-1080 IDH1 knockdown viability, ATP luminescence, 48 h; Potency, µM (series often up to 46.1 µM), usual class: cytotoxic; 360,000 compounds, 2% hits; AID 686971
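Using the IDH1-knockdown HT-1080 line run in the same batch and compound series as the NT line, viability after 48 h at 37 °C was determined by CellTiter-Glo luminescence and expressed as % activity.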
HepG2 tox – HepG2 cytotoxicity, counter-screen for TGF-b inhibitors; 410,000 compounds, 0.76% hits; HepG2 CAGA-GFP viability, ATP luminescence, 18 h; Potency, µM (highest dose often 46.1 µM), hits mostly cytotoxic
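CellTiter-Glo luminescence gave cytotoxicity after 18 hours at 37 degrees C. The cells were HepG2 CAGA-GFP in 1% FBS DMEM, stimulated with 500 pg/mL TGF-beta after compound addition. %Activity was normalised to no-cell wells (complete cell-killing) and DMSO (no toxicity), and curves were fitted and classified.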
TGFb inhibitor – blocks TGF-b signaling | AID 588855 | 410,000 compounds, 1.2% hits | HepG2 CAGA-GFP TGF-b/SMAD3 reporter, GFP fluorescence, 18 h; TGF-beta stimulated, 500 pg/mL final | Potency, µM (highest dose often 46.1 µM), most hits filed as inhibitors; further: nearly all actives have a fitted effect of over 65% in size
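HEPG2 CAGA-GFP cells (1000/well, DMEM with 1% FBS) were pre-incubated 2 h at 37 degrees C, given compound by pin tool, then stimulated with TGF-beta at 500 pg/mL final for 18 h before per-cell GFP fluorescence imaging.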
DT40 TDP1 no CPT – qHTS for Inhibitors of human tyrosyl-DNA phosphodiesterase 1 (TDP1): qHTS in cells in absence of CPT. 420,000 compounds, 15% hits. DT40 Tdp1-/- hTDP1 cells, no CPT, ATP luminescence, 48 h. Potency, µM (titrated, usually from 46.2 µM), hits mostly inhibitors; further: nearly all actives have a fitted effect of over 55% in size
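No-CPT arm: Tdp1-/-;hTDP1 DT40 cells (400/well) plus compounds, incubated ≥48 hr at 37 °C. Readout CellTiter-Glo luminescence.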
HT1080-NT tox – kills 2HG-producing HT-1080-NT fibrosarcoma cells; Potency, µM (highest dose often 46.1 µM), most hits filed as cytotoxic; AID 686970; HT-1080-NT fibrosarcoma viability, CellTiter-Glo ATP luminescence, 48 h; 360,000 compounds, 1.6% hits;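 further: NT is the 2HG producing partner of a matched IDH1 knockdown line; nearly all actives have a fitted effect of over 55% in size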
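Read-out is CellTiter-Glo luminescence after 10 minutes at room temperature, following 48 hours' compound treatment of HT-1080-NT cells (750 cells/well, RPMI, 5% FBS, 37 degrees C).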
DT40 TDP1 CPT – DT40-hTDP1 cell growth loss with CPT; AID 686979; 420,000 compounds, 12% hits; chicken DT40 Tdp1-/-;hTDP1 cells + 20 nM CPT, ATP luminescence, 48 h; Potency, µM (series often up to 46.2 µM), actives largely listed as inhibitors; further: nearly all actives have a fitted effect of over 55% in size
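Chicken DT40 Tdp1-/- cells complemented with human TDP1, 400 cells/well, exposed to compounds plus 20 nM camptothecin for at least 48 h at 37 C; viability read as ATP content by CellTiter-Glo luminescence.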
Numbers stand for hits; [ ] = remark or other dose. The call rests on the fitted dose curve; in most records, active means well fitted curve in the direction sought with a large enough effect; inconclusive means small, poorly fitted or top-dose-only effect, or another doubt; inactive means no such curve, though single readings can be large; an effect the other way counts as inactive or inconclusive.

`O=C(OCc1ccc([N+](=O)[O-])cc1)c1cc([N+](=O)[O-])ccc1N1CCOCC1` gave HT1080 IDH1KD tx inconclusive, HepG2 tox inactive, TGFb inhibitor inactive, DT40 TDP1 no CPT 23µM, HT1080-NT tox inconclusive and DT40 TDP1 CPT 16µM.
CC(C)OC(=O)CC(=O)CSc1nc(-c2ccc(F)cc2)cc(-c2ccccc2)c1C#N was read as HT1080 IDH1KD tx inactive, HepG2 tox inactive, TGFb inhibitor inactive, DT40 TDP1 no CPT inconclusive, HT1080-NT tox inactive and DT40 TDP1 CPT inactive.
CCOc1ccc(OCCC(=O)OCC(=O)N2CCN(S(=O)(=O)c3ccc(Cl)cc3)CC2)cc1 was read as HT1080 IDH1KD tx inconclusive, HepG2 tox inactive, TGFb inhibitor inconclusive, DT40 TDP1 no CPT 23.1µM, HT1080-NT tox inconclusive and DT40 TDP1 CPT inconclusive.
`CCOC(=O)C1NN=C(C(=O)c2ccc(C)cc2)C1c1ccc(C)cc1` (configuration not stated) gave HT1080 IDH1KD tx inactive, HepG2 tox inactive, TGFb inhibitor inactive, DT40 TDP1 no CPT 21µM, HT1080-NT tox inactive and DT40 TDP1 CPT 18µM.
For O=C(O)CCCn1cc(NC(=O)c2cccc(F)c2)cn1 the results were HT1080 IDH1KD tx inactive, HepG2 tox inactive, TGFb inhibitor inactive, DT40 TDP1 no CPT inactive, HT1080-NT tox inactive and DT40 TDP1 CPT inactive.
`COc1ccc(C2(C(=O)NCC3Cc4cccc(-c5cccnc5)c4O3)CCCC2)cc1` (configuration not stated) gave DT40 TDP1 no CPT inconclusive and DT40 TDP1 CPT inactive[9.04 µM].
`CC(=O)c1cc(-c2ccccc2)n(CCC(=O)Nc2ccc(C(C)C)cc2)c1C` gave HepG2 tox inactive, TGFb inhibitor inconclusive, DT40 TDP1 no CPT 5.8µM and DT40 TDP1 CPT 8.2µM.
For CCOC(=O)C(=CNc1ccc(C)cc1C)C(=O)OCC the results were HT1080 IDH1KD tx inactive, HepG2 tox inactive, TGFb inhibitor inactive, DT40 TDP1 no CPT 16µM, HT1080-NT tox inactive and DT40 TDP1 CPT inconclusive.
COCCNc1oc(/C=C/c2ccc(F)cc2)nc1S(=O)(=O)c1ccccc1 was read as HT1080 IDH1KD tx inactive, HepG2 tox inactive, TGFb inhibitor inactive, DT40 TDP1 no CPT inactive, HT1080-NT tox inactive and DT40 TDP1 CPT inactive.
`COC(=O)c1ccccc1C(=O)c1c(C)cc(C)cc1C` gave HT1080 IDH1KD tx inactive, DT40 TDP1 no CPT inconclusive, HT1080-NT tox inactive and DT40 TDP1 CPT inconclusive.
CC1Cc2nc(SCC(=O)Nc3ccc4c(c3)OCCO4)n(C)c(=O)c2S1 (configuration not stated) was read as HT1080 IDH1KD tx inactive, HepG2 tox inactive, TGFb inhibitor inconclusive, DT40 TDP1 no CPT inconclusive, HT1080-NT tox inactive and DT40 TDP1 CPT inconclusive.
`CCCc1cc(=O)[nH]c(Nc2cc(Cl)cc(Cl)c2)n1` gave HepG2 tox inactive, TGFb inhibitor inconclusive, DT40 TDP1 no CPT 16.4µM and DT40 TDP1 CPT 14.6µM.
CC(C)CN(C(=O)CN(C)C(=O)c1ccco1)c1c(N)n(CC(C)C)c(=O)[nH]c1=O was read as HT1080 IDH1KD tx inactive, HepG2 tox inactive, TGFb inhibitor inactive, DT40 TDP1 no CPT inactive, HT1080-NT tox inactive and DT40 TDP1 CPT inactive.
`COCCn1nnnc1C(c1ccc(OC)cc1)N1CCC(C)CC1` (configuration not stated) gave HT1080 IDH1KD tx inactive, HepG2 tox inactive, TGFb inhibitor inactive, DT40 TDP1 no CPT inactive, HT1080-NT tox inactive and DT40 TDP1 CPT inconclusive.
Screening COc1ccccc1-c1nnc(C2CCN(S(=O)(=O)c3cccc([N+](=O)[O-])c3)CC2)o1 returned HT1080 IDH1KD tx inactive, HepG2 tox inactive, TGFb inhibitor inactive, DT40 TDP1 no CPT 21µM, HT1080-NT tox inactive and DT40 TDP1 CPT inconclusive.
